This is part of a sample that, as a whole, favours compounds with a hit. Of some 79,000 tested, about 15% had one in any assay. Unmarked numbers belong to inactive results. Activity calls are given as the source filed them. Cut-off read from the data, not from the text of the source: active = growth inhibition above about 70%; inactive = the rest.

Assay [1] can be described thus: NCI Yeast Anticancer Drug Screen. Data for the rad50 strain (AID 155).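 Note: 0% = growth of vehicle-only cultures of the same strain.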 To be noted: S. cerevisiae rad50 strain growth inhibition, hits give high values. In a few lines: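 Readout: growth inhibition relative to vehicle-treated cultures. Compound exposure was carried out in a genetically defined yeast strain deficient in DNA damage repair.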
A short description of assay [2]: NCI Yeast Anticancer Drug Screen. Data for the mec2-1 strain (AID 157). To be noted: S. cerevisiae mec2-1 strain, hits give high values. Put shortly:
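mec2-1 yeast strain, carrying an alteration in DNA damage repair or cell cycle control, was exposed to compounds; growth inhibition was measured relative to vehicle-treated controls.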

The nature of assay [3]: NCI Yeast Anticancer Drug Screen. Data for the sgs1 mgt1 strain (AID 161).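 Note: 0% = growth of cultures given vehicle only.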 To be noted: S. cerevisiae sgs1 mgt1 strain, hits give high values. In a few lines: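 Yeast cells carrying a defined DNA-repair defect were exposed to test compounds. Growth inhibition was measured relative to vehicle-treated controls.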
Assay [4] is described as follows: NCI Yeast Anticancer Drug Screen. Data for the cln2 rad14 strain (AID 165).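 Note: 0% = growth equal to vehicle treated cultures.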 The following applies: S. cerevisiae cln2 rad14 strain, hits give high values. In a few lines: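 Yeast carrying cln2 and rad14 alterations (cell cycle control and DNA damage repair) were exposed to compounds. Growth inhibition was measured against vehicle-treated controls.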
Assay [5] in a line: NCI Yeast Anticancer Drug Screen. Data for the bub3 strain (AID 167). The following applies: S. cerevisiae bub3 mutant strain, hits give high values. In a few lines:
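Readout: yeast growth inhibition, expressed relative to vehicle-only wells. The test organism is a mutant strain from a panel with lesions in DNA repair or checkpoint genes.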

Assay [6] is described as follows: NCI Yeast Anticancer Drug Screen. Data for the mlh1 rad18 strain (AID 175). To be noted: S. cerevisiae mlh1 rad18 strain growth inhibition, hits give high values. In a few lines: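 Growth inhibition of the yeast strain was measured after compound exposure and expressed relative to vehicle-treated controls. The strain carries defined defects in DNA damage repair.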

[7] abbreviates: at 5.0 µM (retest, dose inferred, filed as 0.5).
Setting [8] is: at 50.0 µM (retest, dose inferred, filed as 5.0).

For `CCOC(=O)C[n+]1c(C)cc(-c2ccccc2)cc1C`, the growth inhibition is -2% in assay [1] (setting [7]); 1% in assay [1] (setting [8]); 13.6% in assay [1] (at 50.0 µM); 7% in assay [2] (setting [7]); -15% in assay [2] (setting [8]); 6.3% in assay [2] (at 50.0 µM). In addition, the growth inhibition in assay [3] (setting [7]) is -1%; in assay [3] (setting [8]), -3%; in assay [3] (at 50.0 µM), 12.2%; in assay [4] (setting [7]) it was -1%; in assay [4] (setting [8]), 2%; in assay [4] (at 50.0 µM), 28.1%. In addition, the growth inhibition in assay [5] (setting [7]) is 24%; in assay [5] (setting [8]), -4%; in assay [5] (at 50.0 µM) it was 14.2%; in assay [6] (setting [7]) it was 9%; in assay [6] (setting [8]), 21%; in assay [6] (at 50.0 µM) it was 7.55%.

Turning to `CCCCCCCCCCCCCCCCCC(=O)OCC(O)COC(=O)CCCCCCCCCCCCCCCCC`, the growth inhibition in assay [1] (setting [7]) is -2%; in assay [1] (setting [8]), -5%; in assay [1] (at 50.0 µM), -7.45%; in assay [2] (setting [7]), 1%; in assay [2] (setting [8]) it was -3%; in assay [2] (at 50.0 µM), 15.6%. The growth inhibition in assay [3] (setting [7]) is -3%; in assay [3] (setting [8]) it was -21%; in assay [3] (at 50.0 µM), -8.65%; in assay [4] (setting [7]) it was 0%; in assay [4] (setting [8]), -13%; in assay [4] (at 50.0 µM), 38.4%. Also, the growth inhibition in assay [5] (setting [7]) is 4%; in assay [5] (setting [8]), 0%; in assay [5] (at 50.0 µM) it was 45.5%; in assay [6] (setting [7]), 2%; in assay [6] (setting [8]), -1%; in assay [6] (at 50.0 µM), 2.55%.

`CN(C)c1nc(N(C)C)oc(=[N+](C)C)n1`: the growth inhibition in assay [1] (setting [7]) is -2%; in assay [1] (setting [8]), -13%; in assay [1] (at 50.0 µM), 9.7%; in assay [2] (setting [7]), 3%; in assay [2] (setting [8]), -8%; in assay [2] (at 50.0 µM), 9.35%. Moreover, the growth inhibition in assay [3] (setting [7]) is 0%; in assay [3] (setting [8]), -9%; in assay [3] (at 50.0 µM), 7.8%; in assay [4] (setting [7]), 3%; in assay [4] (setting [8]) it was 1%; in assay [4] (at 50.0 µM) it was 57.3%. The growth inhibition was 3% in assay [5] (setting [7]); 15% in assay [5] (setting [8]); -7.45% in assay [5] (at 50.0 µM); 1% in assay [6] (setting [7]); -13% in assay [6] (setting [8]); 30.4% in assay [6] (at 50.0 µM).

As for `C/C(=N\NC(=S)N1CCN(c2ccccn2)CC1)c1ccccn1`, the growth inhibition in assay [1] (setting [7]) was 46%; in assay [1] (setting [8]), 99% (active); in assay [1] (at 50.0 µM), 87.7% (active); in assay [2] (setting [7]), 35%; in assay [2] (setting [8]) it was 100% (active); in assay [2] (at 50.0 µM), 90.2% (active). Besides, the growth inhibition in assay [3] (setting [7]) was 35%; in assay [3] (setting [8]), 99% (active); in assay [3] (at 50.0 µM) it was 89.8% (active); in assay [4] (setting [7]) it was 21%; in assay [4] (setting [8]), 98% (active); in assay [4] (at 50.0 µM), 83.2% (active). For the same compound, the growth inhibition in assay [5] (setting [7]) was 63%; in assay [5] (setting [8]), 100% (active); in assay [5] (at 50.0 µM), 90.1% (active); in assay [6] (setting [7]), 58%; in assay [6] (setting [8]) it was 99% (active); in assay [6] (at 50.0 µM), 88.3% (active).

Turning to `O=C(Cl)c1cc(-c2ccc(Cl)cc2)nc2c(Cl)cccc12`, the growth inhibition in assay [1] (setting [7]) is 6%; in assay [1] (setting [8]) it was 98% (active); in assay [1] (at 50.0 µM), 72.5% (active); in assay [2] (setting [7]) it was 11%; in assay [2] (setting [8]), 99% (active); in assay [2] (at 50.0 µM), 61.2%. Besides, the growth inhibition is 5% in assay [3] (setting [7]); 99% (active) in assay [3] (setting [8]); 84.8% (active) in assay [3] (at 50.0 µM); 3% in assay [4] (setting [7]); 99% (active) in assay [4] (setting [8]); 42.4% in assay [4] (at 50.0 µM). The growth inhibition was 4% in assay [5] (setting [7]); 99% (active) in assay [5] (setting [8]); 74.2% (active) in assay [5] (at 50.0 µM); 9% in assay [6] (setting [7]); 99% (active) in assay [6] (setting [8]); 87.2% (active) in assay [6] (at 50.0 µM).

In the case of `O=C1C=CC(=O)N1C1c2ccccc2-c2ccccc21`, the growth inhibition was 99% (active) in assay [1] (setting [7]); 99% (active) in assay [1] (setting [8]); 99.5% (active) in assay [1] (at 50.0 µM); 100% (active) in assay [2] (setting [7]); 100% (active) in assay [2] (setting [8]); 99.1% (active) in assay [2] (at 50.0 µM). Also, the growth inhibition in assay [3] (setting [7]) is 99% (active); in assay [3] (setting [8]) it was 100% (active); in assay [3] (at 50.0 µM) it was 99.5% (active); in assay [4] (setting [7]), 77% (active); in assay [4] (setting [8]), 99% (active); in assay [4] (at 50.0 µM), 98% (active). The growth inhibition in assay [5] (setting [7]) was 100% (active); in assay [5] (setting [8]) it was 100% (active); in assay [5] (at 50.0 µM), 99.5% (active); in assay [6] (setting [7]), 99% (active); in assay [6] (setting [8]), 99% (active); in assay [6] (at 50.0 µM) it was 97.1% (active).

Turning to `O=C1c2ccccc2C(=O)N1c1ccccc1`, the growth inhibition in assay [1] (setting [7]) is -2%; in assay [1] (setting [8]) it was -20%; in assay [1] (at 50.0 µM), 31.4%; in assay [2] (setting [7]) it was -3%; in assay [2] (setting [8]), -1%; in assay [2] (at 50.0 µM) it was -5.9%. The growth inhibition in assay [3] (setting [7]) is 1%; in assay [3] (setting [8]), 5%; in assay [3] (at 50.0 µM), 20%; in assay [4] (setting [7]), 3%; in assay [4] (setting [8]) it was 7%; in assay [4] (at 50.0 µM), 42.2%. The growth inhibition in assay [5] (setting [7]) was 36%; in assay [5] (setting [8]), 15%; in assay [5] (at 50.0 µM), 2.3%; in assay [6] (setting [7]), -1%; in assay [6] (setting [8]), 2%; in assay [6] (at 50.0 µM) it was 16.4%.

With `C[N+](C)(C)c1nc(N)nc2c1ncn2C1OC(CO)C(O)C1O` (stereo not given), the growth inhibition was 9% in assay [1] (setting [7]); 15% in assay [1] (setting [8]); 29.5% in assay [1] (at 50.0 µM); 12% in assay [2] (setting [7]); -11% in assay [2] (setting [8]); 6.5% in assay [2] (at 50.0 µM). Also, the growth inhibition in assay [3] (setting [7]) was 9%; in assay [3] (setting [8]) it was 3%; in assay [3] (at 50.0 µM), -40.6%; in assay [4] (setting [7]) it was -20%; in assay [4] (setting [8]), -2%; in assay [4] (at 50.0 µM), 70.3% (active). The growth inhibition was 1% in assay [5] (setting [7]); -1% in assay [5] (setting [8]); -27.2% in assay [5] (at 50.0 µM); 5% in assay [6] (setting [7]); 16% in assay [6] (setting [8]); 11% in assay [6] (at 50.0 µM).

In the case of `O=C(Cc1ccccc1)c1ccc(O)c(F)c1`, the growth inhibition in assay [1] (setting [7]) is 4%; in assay [1] (setting [8]), 79% (active); in assay [1] (at 50.0 µM) it was 87.3% (active); in assay [2] (setting [7]), 6%; in assay [2] (setting [8]) it was 85% (active); in assay [2] (at 50.0 µM), 77.5% (active). The growth inhibition in assay [3] (setting [7]) is 6%; in assay [3] (setting [8]), 72% (active); in assay [3] (at 50.0 µM) it was 80.2% (active); in assay [4] (setting [7]), 4%; in assay [4] (setting [8]), 68%; in assay [4] (at 50.0 µM), 72.4% (active). Also, the growth inhibition in assay [5] (setting [7]) is 7%; in assay [5] (setting [8]), 88% (active); in assay [5] (at 50.0 µM), 82.5% (active); in assay [6] (setting [7]) it was 7%; in assay [6] (setting [8]) it was 84% (active); in assay [6] (at 50.0 µM), 83.7% (active).

Consider `S=C(N/N=C(/c1ccccc1)c1ccccn1)Nc1cccc(Cl)c1`, for which the growth inhibition was 48% in assay [1] (setting [7]); 88% (active) in assay [1] (setting [8]); 2.05% in assay [1] (at 50.0 µM); 32% in assay [2] (setting [7]); 91% (active) in assay [2] (setting [8]); 3.3% in assay [2] (at 50.0 µM). Further, the growth inhibition in assay [3] (setting [7]) is 24%; in assay [3] (setting [8]) it was 88% (active); in assay [3] (at 50.0 µM), 41.6%; in assay [4] (setting [7]), 25%; in assay [4] (setting [8]), 88% (active); in assay [4] (at 50.0 µM) it was 17.6%. Further, the growth inhibition in assay [5] (setting [7]) was 40%; in assay [5] (setting [8]), 85% (active); in assay [5] (at 50.0 µM), 20.1%; in assay [6] (setting [7]) it was 36%; in assay [6] (setting [8]), 89% (active); in assay [6] (at 50.0 µM) it was 26.1%.

Source of the values: PubChem BioAssay (NCI).
